Compounds with a hit are over-represented: about 4% of the library has one in this group of screens.
KKLEB tox: counter-screen for CF NF-kB inhibitors: cytotoxicity; activity change (cytotoxicity), % at 5 µM; KKLEB CF airway cells viability, ATPlite luminescence, overnight; stronger effect = lower value; cells stimulated with P. aeruginosa culture filtrate; actives 0.36% (n = 360,000);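 active means corrected activity change at or below -50% at 5 µM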
CF NFkB block: blocks PAF-induced NF-kB reporter in cystic fibrosis cells; KKLEB NF-kB-GFP reporter, GFP fluorescence overnight; inhibition, % at 5 µM; actives 0.86% (n = 360,000); AID 588850;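 active means at least 50% inhibition at 5 µM, scaled per plate between neutral and stimulator controls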;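 further: PAF is a Pseudomonas aeruginosa culture filtrate used as stimulus; plate controls were PAF-stimulated DMSO wells for no effect and unstimulated DMSO wells for full effect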
Peg3 prom inh: Peg3 promoter activity inhibition. inhibition, % at 20 µM. HeLa PEG-Prom luciferase reporter, luminescence, overnight. actives 1.7% (n = 360,000);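 active means inhibition of at least 50% at 20 µM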
HIF-2a block: blocks HIF-2a reporter activity; 786-0 RCC cells HIF-2a reporter, luciferase luminescence, overnight; inhibition, % at 18.8 µM; actives 0.72% (n = 360,000); AID 624352;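 active means inhibition of the luminescence signal of 40% or more relative to plate controls, in a single-dose primary screen at 18.75 µM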
TROY NFkB inh: inhibitors of TROY-dependent NF-kB signaling | Q293 LMP1-TROYcd NF-kB luciferase reporter, 4 h | inhibition, % at 10 µM | actives 0.98% (n = 360,000) | AID 1347056;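 active means compounds whose plate-normalised and pattern-corrected inhibition of the luciferase reporter signal at the single screening dose is 50% or more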
TWEAK-Fn14 inh: blocks TWEAK-Fn14 interaction in a reporter cell assay; inhibition, % at 10 µM; TWEAK-stimulated Fn14 reporter cells, luciferase luminescence, 8 h; actives 2% (n = 360,000); in the data active means inhibition above about 50%
An asterisk follows results filed as active; nt = not tested or not shown; ! = not active in a repeat.

SMILES	KKLEB tox	CF NFkB block	Peg3 prom inh	HIF-2a block	TROY NFkB inh	TWEAK-Fn14 inh
CC1=C(/C=C/C(C)=C/C=C/C(C)=C/C(=O)Nc2ccc(O)cc2)C(C)(C)CCC1	-9	4	61*!	11	17	20
NC(=O)C1CCN(C(=O)c2ccc(Cl)c(NC(=O)c3cccs3)c2)CC1	-7	16	3	4	-7	1
CC(C)CN1CCN(C(=O)COC(=O)c2ccc(S(C)(=O)=O)c([N+](=O)[O-])c2)CC1	-7	79*	97*	94*	21	80*
COc1ccc(N=Nc2cc(C)ccc2O)cc1	-20	-6	-276	-304	-18	23
CC(C)C(=O)Nc1ccc(NC(=O)c2ccccn2)cn1	3	2	26	26	42	76*
COC(=O)c1ccccc1NC(=O)c1ccc(COc2ccc(C)c(C)c2)o1	-7	2	-40	-37	nt	81*
CCCCN1C(=O)c2ccc(C(=O)Nc3ccc(C)c(S(=O)(=O)N(C)C)c3)cc2C1=O	24	-20	36	16	55*	91*
O=C(CC(SCCO)c1ccc([N+](=O)[O-])cc1)c1ccco1 (stereo not given)	-16	42	72*	-10	-9	0
Cc1ccc(C)c(C(=O)CN2C(=O)c3ccccc3C2=O)c1	-1	7	11	-13	-29	-19
Cn1c(SCC(=O)N/N=C/c2cc([N+](=O)[O-])ccc2O)nnc1-c1ccccc1	8	4	19	3	11	13
O=C(NNC(=O)c1ccc(F)c(S(=O)(=O)N2CCOCC2)c1)c1ccc([N+](=O)[O-])cc1	-21	23	-7	-16	3	13
COc1ccc(C(=O)Nc2nnc(-c3cccs3)s2)cc1	-12	0	-131	-185	7	55*
CC(O)(CC(=O)CC(=O)c1ccccc1)c1ccccc1 (stereo not given)	0	-10	52*	3	-9	20
COc1ccc(NC(C)=O)cc1NC(C)C(=O)Nc1cccc2ccccc12 (stereo not given)	4	-15	-245	-119	57*	37
CC1(c2cccc(Br)c2)NC(=O)N(CC(=O)c2ccc3c(c2)OCO3)C1=O (stereo not given)	1	-8	19	9	-4	-5
CCCC[C@@H](CNC)NC[C@H](Cc1ccc(O)cc1)NCCc1ccc(OCC)cc1	-12	12	97*	-2	5	-7
Oc1ccc2nnc3c(Br)cnn3c2c1	9	-4	-18	-3	5	13
CN1c2ccccc2C(C)(C)C12C=Cc1cc(O)ccc1O2 (stereo not given)	-2	-6	36	37	34	53*
CC(=NCc1ccco1)c1c(C)[nH]n(-c2nc3ccccc3s2)c1=O	-2	8	-38	-33	84*	90*
CCCc1cc(=O)[nH]c(SCC(=O)Nc2ccc(Br)cc2Br)n1	10	8	11	14	68*	-18
CCC(=O)Nc1cc2nn(-c3ccc(OC)cc3)nc2cc1C	-4	-3	-159	-151	57*	70*
O=C(Nc1nc2ccccc2[nH]1)c1ccccc1	4	-15	-30	-28	40	79*
O=C(c1ccc2c(c1)OCO2)N1CCN(S(=O)(=O)c2ccc(Cl)cc2)CC1	-1	-7	22	13	9	21
CCc1cccc(NC(=O)C2CCCN2S(=O)(=O)c2ccc3c(c2)CC(C)N3C(C)=O)c1 (stereo not given)	-2	3	6	9	15	16
CCc1cc2c(-c3ccccc3)cc(=O)oc2cc1OC(C)C(C)=O (stereo not given)	-13	22	-8	-24	20	-1
SMILES	KKLEB tox	CF NFkB block	Peg3 prom inh	HIF-2a block	TROY NFkB inh	TWEAK-Fn14 inh
O=C(Nc1cc(Sc2ccccn2)cc([N+](=O)[O-])c1)c1cccc(Cl)c1	-12	4	45	4	47	78*
CCOC(=O)C1(C)CCN1C(=O)Cc1ccc(OC)cc1 (stereo not given)	1	-14	-4	5	-3	6
Cc1ccc(S(=O)(=O)/N=C(/Nc2cccc(O)c2)c2ccccc2)cc1	2	-5	14	12	5	1
O=C(NC(=S)Nc1cccc(Cl)c1N1CCCCC1)c1ccc2c(c1)OCCO2	-7	28	-28	-8	70*	71*
O=C(Nc1ccc(Cl)cc1)Nc1ccccc1Sc1ncc([N+](=O)[O-])s1	9	21	-70	-182	1	43
COC(=O)C1CCN(C(=O)CN2C(=O)NC3(CCC(C)CC3)C2=O)CC1 (stereo not given)	-18	-15	10	8	11	1
CCc1nnc(NC(=O)CN2CCC(O)(c3ccccc3OC)CC2)s1	1	-4	1	-6	2	10
COc1ccc(CCNC(=O)N2c3ccccc3Sc3ccccc32)cc1	0	13	33	29	45	55*
CN1CCN(c2cccc3c2S(=O)(=O)N[C@@H](Cc2ccccc2)CO3)CC1	nt	nt	nt	4	6	-8
COc1cccc(NC(=O)COC(=O)C2CC3CCCC(C2)C3=O)c1 (stereo not given)	-4	-3	-7	6	1	-6
CCOC1=C2[C@H](c3ccc(CC)cc3)N(S(=O)(=O)c3ccc(C)cc3)C[C@H]2C(C#N)(C#N)C(C#N)(C#N)C1	-26	34	89*	62*	20	34
O=C1c2ccccc2C(=O)N1CCN1CCCCC1	-7	10	4	12	16	0
Cc1[nH]c2ccccc2c1C(=O)CSc1nc2cc(S(=O)(=O)N3CCCCC3)ccc2o1	2	14	27	8	-11	55*
O=C1C(Nc2ccccc2)=C(N2CCCCC2)C(=O)c2ccccc21	4	16	34	-1	-37	21
O=C(CNS(=O)(=O)c1ccccc1F)NNC(=O)c1ccc(Br)cc1	-7	1	-5	-5	0	15
CCOC(=O)C(=O)Cc1nc(OCc2ccccc2)cc(OCc2ccccc2)n1	-9	20	25	13	-7	3
CCCC(=O)N1CCCC1(C)C(=O)Nc1ccc2cn[nH]c2c1 (stereo not given)	0	20	8	15	-1	7
COC(=O)c1ccccc1NC(=O)c1ccc(-c2ccccc2F)o1	-67*	59*	-58	-111	-32	-42
COC(=O)/C=C/S(=O)(=O)c1ccc(NC(C)=O)cc1	-22	91*	105*	13	28	-9
Cc1nn(-c2ccccc2)c(N2CCCC2)c1/C=N/NC(=O)c1cc(-c2cccs2)nc2ccccc12	-14	22	36	21	13	36
